In PubChem BioAssay (EPA / NIEHS) one finds outcome and AC50 data, which are given here for five compounds.

Molecules are shown by their SMILES. Active and inactive are the calls of the source. How the source made its calls: active means hit-call score of the fitted dose curve at least 0.9, where 1 is the maximum; inactive means score below 0.9.

Common to all, as to settings: mRNA level, 48 h; actives raise or lower the signal
Read-out in experiment [1]: ABC Transporter (ABCC2), ABCC2 (gene 1244)
Kind of experiment: LTEA_HepaRG_ABCC2: Life Technologies and Expression Analysis (LTEA) Assay for ABC Transporter (ABCC2) using HepaRG (AID 2283464). The procedure, abridged: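 HepaRG, 48 h post-plating; serum-free induction medium; cpd 8-pt, 100 uM top, half-log, 0.5% DMSO, duplicate, 48 h. Readout: ABCC2 mRNA by qRT-PCR, norm. ACTB/GAPDH/POLR2A. Bidirectional fit vs DMSO baseline.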

Read-out in experiment [2]: Broad substrate specificity ATP-binding cassette transporter ABCG2 (Homo sapiens) (UniProt Q9UNQ0)
Kind of experiment: LTEA_HepaRG_ABCG2: Life Technologies and Expression Analysis (LTEA) Assay for ABC Transporter (ABCG2) using HepaRG (AID 2283465). A digest of the protocol: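 Differentiated HepaRG cells in serum-free induction medium were exposed for 48 h, in duplicate, to eight half-log concentrations up to 100 uM in 0.5% DMSO. ABCG2 mRNA was measured by TaqMan qRT-PCR, normalized to ACTB, GAPDH and POLR2A, and fitted bidirectionally versus DMSO.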

Read-out in experiment [3]: ATP-citrate lyase (ACLY), ACLY (gene 47)
Kind of experiment: LTEA_HepaRG_ACLY: Life Technologies and Expression Analysis (LTEA) Assay for ATP-citrate lyase (ACLY) using HepaRG (AID 2283466). The procedure, abridged: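 Differentiated human HepaRG cells in serum-free induction medium exposed 48 h, in duplicate, to eight half-log concentrations from 100 uM top in 0.5% DMSO; ACLY mRNA measured by qRT-PCR, normalized to ACTB, GAPDH, POLR2A, fitted bidirectionally versus DMSO.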

Read-out in experiment [4]: Peroxisomal acyl-coenzyme A oxidase 1 (ACOX1) gene, ACOX1 (gene 51)
Kind of experiment: LTEA_HepaRG_ACOX1: Life Technologies and Expression Analysis (LTEA) Assay for Peroxisomal acyl-coenzyme A oxidase 1 (ACOX1) gene using HepaRG (AID 2283467). The procedure, abridged: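 Differentiated human HepaRG cells were exposed in duplicate for 48 h in serum-free induction medium to eight half-log concentrations up to 100 uM in 0.5% DMSO. ACOX1 mRNA was then quantified by TaqMan qRT-PCR, normalized to ACTB, GAPDH and POLR2A.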

Read-out in experiment [5]: Alkaline Phosphatase, Placental (ALPP) gene, ALPP (gene 250)
As to the kind of experiment: LTEA_HepaRG_ALPP: Life Technologies and Expression Analysis (LTEA) Assay for Alkaline Phosphatase, Placental (ALPP) gene using HepaRG (AID 2283468). A digest of the protocol: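 HepaRG, 48 h plating then 48 h dosing, serum-free induction medium, 0.5% DMSO. 8 conc, half-log, max 100 uM, duplicates. Endpoint: ALPP transcript by qRT-PCR, housekeeping-normalized; gain or loss fitted vs DMSO.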

Read-out in experiment [6]: Bcl-2 (BAX) gene, BAX (gene 581)
As to the kind of experiment: LTEA_HepaRG_BAX: Life Technologies and Expression Analysis (LTEA) Assay for Bcl-2 (BAX) gene using HepaRG (AID 2283470). The procedure, abridged: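 Concentration-response endpoint fitted in both directions relative to 0.5% DMSO vehicle. Human HepaRG cultures receive test chemicals for 48 h at up to 100 uM; BAX mRNA is quantified by qRT-PCR against housekeeping genes.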

Read-out in experiment [7]: adenosine kinase (ADK) gene, ADK (gene 132)
Kind of experiment: LTEA_HepaRG_ADK: Life Technologies and Expression Analysis (LTEA) Assay for adenosine kinase (ADK) gene using HepaRG (AID 2283471). The procedure, abridged: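 ADK expression quantified by qRT-PCR, normalised to three housekeeping genes, after 48 h exposure of HepaRG cells to eight concentrations (top 100 uM, half-log steps, duplicate, 0.5% DMSO). Up- or down-regulation fitted relative to vehicle.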

Read-out in experiment [8]: Alpha-fetoprotein (AFP) gene, AFP (gene 174)
Kind of experiment: LTEA_HepaRG_AFP: Life Technologies and Expression Analysis (LTEA) Assay for Alpha-fetoprotein (AFP) gene using HepaRG (AID 2283472). The procedure, abridged:
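After a 48 h plating period, cells are moved to serum-free induction medium and dosed in duplicate (100 uM maximum, half-log dilutions, 0.5% DMSO) for another 48 h. Total RNA goes to TaqMan qRT-PCR; AFP signal is housekeeping-normalized.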

Read-out in a further experiment: BCL2L11 (gene 10018)
Kind of experiment: LTEA_HepaRG_BCL2L11: Life Technologies and Expression Analysis (LTEA) Assay for Bcl-2 (BCL2L11) gene using HepaRG (AID 2283473). A digest of the protocol:
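Read-out is BCL2L11 transcript level by qRT-PCR, normalized to three housekeeping genes and fitted bidirectionally against 0.5% DMSO vehicle. HepaRG cells received chemicals for 48 h in serum-free induction medium, 100 uM down in half-log dilutions.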

Read-out in experiment [9]: Apolipoprotein A-V (APOA5) gene, APOA5 (gene 116519)
As to the kind of experiment: LTEA_HepaRG_APOA5: Life Technologies and Expression Analysis (LTEA) Assay for Apolipoprotein A-V (APOA5) gene using HepaRG (AID 2283474). The procedure, abridged: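 Readout is APOA5 transcript level by qRT-PCR on Fluidigm dynamic arrays, normalized to three housekeeping genes. HepaRG cultures received chemicals for 48 h at up to 100 uM (half-log steps, 0.5% DMSO), with gain or loss scored relative to DMSO.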

Read-out in experiment [10]: Apoptosis regulator Bcl-2 (Homo sapiens) (UniProt P10415)
Kind of experiment: LTEA_HepaRG_BCL2: Life Technologies and Expression Analysis (LTEA) Assay for Bcl-2 gene using HepaRG (AID 2283475).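 Further: BCL2 transcript by TaqMan qRT-PCR normalised to ACTB GAPDH and POLR2A.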 The procedure, abridged:
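Expression change of BCL2 mRNA in HepaRG after 48 h dosing, quantified by TaqMan qRT-PCR against three endogenous controls. Concentration-response used eight points up to 100 uM, vehicle 0.5% DMSO.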

Read-out in experiment [11]: Bcl-2 (BID) gene, BID (gene 637)
As to the kind of experiment: LTEA_HepaRG_BID: Life Technologies and Expression Analysis (LTEA) Assay for Bcl-2 (BID) gene using HepaRG (AID 2283476). The procedure, abridged: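 Gain or loss of BID expression is fitted relative to 0.5% DMSO vehicle. Human HepaRG liver cells received a 48 h chemical exposure over an eight-point concentration range.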

Read-out in another experiment: Caspase-3 (Homo sapiens) (UniProt P42574)
As to the kind of experiment: LTEA_HepaRG_CASP3: Life Technologies and Expression Analysis (LTEA) Assay for cysteine-aspartic acid protease (CASP3) using HepaRG (AID 2283477). A digest of the protocol:
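Read-out is CASP3 mRNA level by TaqMan qRT-PCR in human HepaRG cells after 48 h chemical exposure. Eight half-log concentrations topping at 100 uM were tested in 0.5% DMSO; gain or loss was fitted relative to DMSO.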

Read-out in experiment [12]: Cytochrome P450 (CYP24A1), CYP24A1 (gene 1591)
As to the kind of experiment: LTEA_HepaRG_CYP24A1: Life Technologies and Expression Analysis (LTEA) Assay for Cytochrome P450 (CYP24A1) using HepaRG (AID 2283478). The procedure, abridged: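 HepaRG, 48 h chemical exposure, 8-pt half-log CRC from 100 uM, 0.5% DMSO vehicle, duplicates. Endpoint: CYP24A1 mRNA by Fluidigm TaqMan qRT-PCR, normalized ACTB/GAPDH/POLR2A; gain/loss fit vs DMSO.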

Read-out in experiment [13]: Cytochrome P450 (CYP1A2), CYP1A2 (gene 1544)
Kind of experiment: LTEA_HepaRG_CYP1A2: Life Technologies and Expression Analysis (LTEA) Assay for Cytochrome P450 (CYP1A2) using HepaRG (AID 2283479). The procedure, abridged: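 CYP1A2 transcript induction or loss, quantified by Fluidigm qRT-PCR against three housekeeping genes, was fitted bidirectionally against 0.5% DMSO controls. Human HepaRG cells received eight half-log concentrations from 100 uM over 48 h.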

Read-out in experiment [14]: cysteine-aspartic acid protease (CASP8), CASP8 (gene 841)
Kind of experiment: LTEA_HepaRG_CASP8: Life Technologies and Expression Analysis (LTEA) Assay for cysteine-aspartic acid protease (CASP8) using HepaRG (AID 2283480). A digest of the protocol: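 Differentiated human HepaRG cells, plated 48 h then switched to serum-free induction medium, were exposed in duplicate for 48 h to 8 half-log concentrations up to 100 uM in 0.5% DMSO. CASP8 mRNA was quantified by qRT-PCR, normalized to ACTB/GAPDH/POLR2A.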

Read-out in experiment [15]: Cytochrome P450 (CYP2B6), CYP2B6 (gene 1555)
As to the kind of experiment: LTEA_HepaRG_CYP2B6: Life Technologies and Expression Analysis (LTEA) Assay for Cytochrome P450 (CYP2B6) using HepaRG (AID 2283481). A digest of the protocol:
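HepaRG cells plated 48 h, switched to serum-free induction medium, then dosed 48 h (8 points, half-log from 100 uM, 0.5% DMSO). RNA isolated; CYP2B6 expression measured by qRT-PCR; gain or loss fitted relative to DMSO.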

Read-out in experiment [16]: Cytochrome P450 2C19 (Homo sapiens) (UniProt P33261)
As to the kind of experiment: LTEA_HepaRG_CYP2C19: Life Technologies and Expression Analysis (LTEA) Assay for CYP2C19 using HepaRG (AID 2283482). The procedure, abridged:
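Transcript levels of CYP2C19 were quantified by qRT-PCR after HepaRG cells were treated for 48 hours with test chemicals up to 100 uM (eight half-log concentrations, 0.5% DMSO vehicle). Gain or loss of signal was fitted relative to DMSO.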

Read-out in a further experiment: CYP2C8 (gene 1558)
Kind of experiment: LTEA_HepaRG_CYP2C8: Life Technologies and Expression Analysis (LTEA) Assay for CYP2C8 using HepaRG (AID 2283483). The procedure, abridged:
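Differentiated human HepaRG cells were exposed for 48 h in serum-free induction medium to eight half-log concentrations up to 100 uM in 0.5% DMSO, in duplicate. CYP2C8 mRNA was measured by TaqMan qRT-PCR, normalized to ACTB, GAPDH and POLR2A, and fitted bidirectionally against DMSO.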

Apoptosis regulator Bcl-2 (Homo sapiens), sequence (P10415 whole entry, looked up): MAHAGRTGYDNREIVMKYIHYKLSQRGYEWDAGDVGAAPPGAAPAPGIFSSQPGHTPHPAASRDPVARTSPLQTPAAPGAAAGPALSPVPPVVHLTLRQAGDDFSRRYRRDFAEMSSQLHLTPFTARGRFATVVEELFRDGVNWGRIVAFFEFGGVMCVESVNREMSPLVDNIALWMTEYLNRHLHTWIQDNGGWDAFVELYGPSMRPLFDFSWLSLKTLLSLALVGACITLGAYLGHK
Caspase-3 (Homo sapiens), sequence (P42574 whole entry, looked up): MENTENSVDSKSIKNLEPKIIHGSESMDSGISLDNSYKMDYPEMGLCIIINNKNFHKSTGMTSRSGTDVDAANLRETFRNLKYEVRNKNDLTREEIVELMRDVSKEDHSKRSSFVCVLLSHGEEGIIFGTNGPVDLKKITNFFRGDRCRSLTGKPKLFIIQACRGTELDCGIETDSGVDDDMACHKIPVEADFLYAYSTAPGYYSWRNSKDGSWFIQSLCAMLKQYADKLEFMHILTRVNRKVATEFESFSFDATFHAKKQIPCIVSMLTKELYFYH
Cytochrome P450 2C19 (Homo sapiens), sequence (P33261 whole entry, looked up): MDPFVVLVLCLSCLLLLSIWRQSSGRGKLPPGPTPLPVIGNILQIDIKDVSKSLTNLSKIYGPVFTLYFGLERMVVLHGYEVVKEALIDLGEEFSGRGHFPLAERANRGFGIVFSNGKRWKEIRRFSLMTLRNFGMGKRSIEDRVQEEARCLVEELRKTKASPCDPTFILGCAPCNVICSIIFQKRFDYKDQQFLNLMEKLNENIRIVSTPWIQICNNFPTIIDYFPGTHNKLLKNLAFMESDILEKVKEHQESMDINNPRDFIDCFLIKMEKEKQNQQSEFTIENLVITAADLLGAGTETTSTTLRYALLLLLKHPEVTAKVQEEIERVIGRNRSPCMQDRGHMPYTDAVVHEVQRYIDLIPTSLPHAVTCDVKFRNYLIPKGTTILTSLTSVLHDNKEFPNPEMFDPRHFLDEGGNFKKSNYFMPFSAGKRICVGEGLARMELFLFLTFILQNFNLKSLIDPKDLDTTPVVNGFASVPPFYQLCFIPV
Broad substrate specificity ATP-binding cassette transporter ABCG2 (Homo sapiens), sequence (Q9UNQ0 whole entry, looked up): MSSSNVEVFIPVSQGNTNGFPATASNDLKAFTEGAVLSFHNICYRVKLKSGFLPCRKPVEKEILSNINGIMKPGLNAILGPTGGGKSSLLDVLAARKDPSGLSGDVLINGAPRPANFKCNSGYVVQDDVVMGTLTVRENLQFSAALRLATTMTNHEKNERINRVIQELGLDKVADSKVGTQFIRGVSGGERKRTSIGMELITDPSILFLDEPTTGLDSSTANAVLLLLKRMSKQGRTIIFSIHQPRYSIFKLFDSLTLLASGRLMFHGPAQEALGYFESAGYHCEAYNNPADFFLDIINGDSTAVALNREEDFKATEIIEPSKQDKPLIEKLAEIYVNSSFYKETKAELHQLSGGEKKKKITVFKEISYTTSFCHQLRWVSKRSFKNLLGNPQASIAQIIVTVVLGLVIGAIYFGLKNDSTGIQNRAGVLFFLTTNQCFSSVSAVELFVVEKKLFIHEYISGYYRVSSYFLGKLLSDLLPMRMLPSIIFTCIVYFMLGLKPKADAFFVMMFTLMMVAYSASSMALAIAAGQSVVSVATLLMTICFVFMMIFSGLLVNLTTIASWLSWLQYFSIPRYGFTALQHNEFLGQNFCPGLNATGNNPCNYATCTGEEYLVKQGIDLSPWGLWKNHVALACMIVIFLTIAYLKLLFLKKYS

For orientation: AC50 means the concentration at which the activity in the assay is half-maximal. Consider `Nc1ccc2ccccc2c1`, for which the outcome in experiment [1], in experiment [2], in experiment [3], in experiment [4], in [5] and in experiment [6] was inactive. Moreover, the result (in experiment [7]; in experiment [8]; with BCL2L11 (gene 10018); in experiment [9]; in experiment [10]; in experiment [11]) was inactive. For the same compound, the compound was classed as inactive (with Caspase-3 (Homo sapiens); in [12]; in [14]; in the experiment with CYP2C8 (gene 1558)). In addition, the AC50 is 33.1 µM (active) in experiment [13], 13 µM (active) in [15] and 26.7 µM (active) in experiment [16].

As for `Cc1cccc(N)c1`, the compound was classed as inactive in experiment [1], in [2], in experiment [3], in experiment [4], in experiment [5] and in [6]. The call (in experiment [7]; in experiment [8]; with BCL2L11 (gene 10018); in [9]; in [10]; in experiment [11]) was inactive. The call (with Caspase-3 (Homo sapiens); in experiment [12]; in experiment [14]; in experiment [15]; in [16]; with CYP2C8 (gene 1558)) was inactive. Also, the concentration at half-maximal activity (AC50) in [13] was 50.2 µM (active).

Turning to `c1ccc2c(c1)Nc1ccccc1S2`, the compound was called inactive in [1], in experiment [2], in experiment [3], in experiment [4], in [5] and in [6]. Further, the outcome (in experiment [7]; in experiment [8]; with BCL2L11 (gene 10018); in [9]; in experiment [10]; in [11]) was inactive. The call (with Caspase-3 (Homo sapiens); in experiment [12]; in experiment [14]; in the experiment with CYP2C8 (gene 1558)) was inactive. Besides, the results for the concentration at half-maximal activity (AC50) in experiment [13], in experiment [15] and in experiment [16] were 82.8 µM (active), 36.6 µM (active) and 50 µM (active), respectively.

Regarding `CCC(C)(C)c1ccc(O)cc1`, the call in experiment [1], in experiment [2], in experiment [3], in experiment [4], in experiment [5] and in experiment [6] was inactive. Also, the compound was called inactive (in experiment [7]; in [8]; with BCL2L11 (gene 10018); in experiment [9]; in experiment [10]; in experiment [11]). Further, the call (with Caspase-3 (Homo sapiens); in experiment [12]; in experiment [13]; in experiment [14]; in experiment [15]; in [16]) was inactive. In the experiment with CYP2C8 (gene 1558), the outcome was inactive.

With `OCC1CO1` (stereo not given), the call in [1], in [2], in experiment [3], in [4], in [5] and in [6] was inactive. The compound was classed as inactive (in experiment [7]; in experiment [8]; with BCL2L11 (gene 10018); in experiment [9]; in experiment [10]; in experiment [11]). Besides, the outcome (in the experiment with Caspase-3 (Homo sapiens); in experiment [12]; in experiment [13]; in experiment [14]; in experiment [15]; in experiment [16]) was inactive. Moreover, the compound was called inactive with CYP2C8 (gene 1558).
